# Reference: PubChem BioAssay (NCI)
# This is part of a sample that, as a whole, favours compounds with a hit. Of some 83,000 tested, about 20% had one in any assay.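 Step 1: grow cells in 96-well plates. Step 2: add test compound at a single concentration. Step 3: incubate 48 h. Step 4: record percent growth.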 Values without a mark were called inactive. Active and inactive are the calls of the source. The calls were made as follows: active = growth percent below 10; inactive = the rest.
# How the values were obtained:
# Assay in all cases: NCI-60 one-dose screen, 48 h (100 = growth as untreated, 0 = no growth, -100 = all killed)
# Conditions in all cases: 10 µM unless noted
# HCT-15 colon = system: HCT-15 colon
# HT29 colon = system: HT29 colon
# SNB-75 CNS = system: SNB-75 CNS
# SNB-19 CNS = system: SNB-19 CNS
# U251 CNS = system: U251 CNS
# PC-3 prostate = system: PC-3 prostate
# SK-MEL-5 melanoma = system: SK-MEL-5 melanoma
# UACC-62 melanoma = system: UACC-62 melanoma
# LOX IMVI melanoma = system: LOX IMVI melanoma
# SK-MEL-28 melanoma = system: SK-MEL-28 melanoma
SMILES,growth (HCT-15 colon),growth (HT29 colon),growth (SNB-75 CNS),growth (SNB-19 CNS) [%],growth (U251 CNS),growth (PC-3 prostate) [%],growth (SK-MEL-5 melanoma),growth (UACC-62 melanoma),growth (LOX IMVI melanoma),growth (SK-MEL-28 melanoma)
COC(=O)C(N)CSC(c1ccccc1)(c1ccccc1)c1ccccc1 (centres undefined),28%,1.58% (active),31.4%,63.7,23.3%,25.1,23.9%,54.3%,35.2%,49.5%
COc1ccc(/C(=C\c2ccc3c(c2)OCO3)C(=O)Nc2nc3ccccc3s2)cc1OC,90.1%,90.3%,94.3%,101,97.9%,92.1,101%,97.8%,102%,106%
OCCNc1nc(Nc2ccc(Cl)c(Cl)c2)nc2ccccc12,26.2%,9.9% (active),61.1%,55.5,34.2%,18.8,34%,57.1%,34.1%,73.6%
CC(C)(C)c1ccc(OP(=S)(N/N=C/c2ccccc2O)Oc2ccc(C(C)(C)C)cc2)cc1,69.9%,69.2%,66.1%,81,50.4%,30.1,73.5%,76.5%,67.6%,83.3%
CC(C)(C)CC(C)(C)c1ccc(OCCOCC[N+](C)(C)CC(=O)[O-])cc1,105%,103%,99.2%,111,98.4%,104,106%,104%,107%,114%
Cc1cc(Cl)c2c(N(C)C)cccc2n1,94.1%,78%,93.6%,105,105%,119,101%,105%,84.1%,113%
Nc1nc(N)c2nc3c(nc2n1)CCCCCCCCCC3,33.6%,35.6%,79.2%,50.8,34.9%,39.2,35%,43.9%,30.8%,90.4%
CC(C)=CCC/C(C)=C/CC/C(C)=C/CC/C(C)=C/CSC[C@H](NC(=O)CCCCCN1CCN(C)CC1)C(=O)NC1CCCCC1,24%,-39% (active),81.5%,85.6,55.2%,64.4,97.9%,87.6%,68.5%,5.53% (active)
C#Cc1cc2c(N)c(C(=O)c3cc(OC)c(OC)c(OC)c3)[nH]c2cc1OC,32.2%,6.27% (active),-8.14% (active),43.7,34%,16.3,19.9%,34.7%,46.1%,40.3%
COc1ccc(C(=O)/C=C/c2cc(-c3cc(OC)c(OC)c(OC)c3)n[nH]2)cc1OC,-16.4% (active),-71% (active),33.2%,35.2,-85.5% (active),20.3,12.3%,34.1%,-96.3% (active),-60.6% (active)
NC(=O)[C@@H]1CC2CCC1C2 (some centres undefined),98.2%,117%,85.1%,111,96.3%,91,109%,110%,106%,109%
C=C(C)[C@@H]1CC[C@]2(C(=O)N3CCN(CC)CC3)CC[C@]3(C)[C@H](CC[C@@H]4[C@@](C)(CCC(=O)N5CCN(CC)CC5)[C@H](C(=C)C)CC[C@]43C)[C@@H]12,9.11% (active),17.3%,69.2%,85.1,40.6%,32.5,45.5%,50.9%,–,55.8%
Fc1ccc2[nH]cc(-c3nc(-c4c[nH]c5ncccc45)cs3)c2c1,20.3%,21.7%,-17.2% (active),63.8,43.6%,43.8,52.8%,48.5%,–,89%
Nc1nc2c(c(=O)[nH]1)C(c1ccc3c(c1)OCO3)C=C(C(=O)O)N2 (centres undefined),111%,108%,85.6%,104,101%,113,102%,116%,–,96.2%
C=C(C)[C@@H]1CC[C@]2(C(=O)OC)CC[C@]3(C)[C@H](CC[C@@H]4[C@@](C)(CC/C(N)=N/O)[C@H](C(=C)C)CC[C@]43C)[C@@H]12,102%,99.1%,95.4%,95.9,97.7%,86.1,94.2%,99.6%,–,101%
Cc1nn(-c2ccc(Br)cc2)c2nc3[nH]c(=O)[nH]c(=O)c3nc12,104%,101%,74.6%,104,101%,111,100%,102%,–,91.2%
Brc1cnc2[nH]cc(-c3nnc(-c4ccccc4)o3)c2c1,55%,74.8%,66.3%,79.5,74.6%,77.9,80.4%,66.9%,–,90.9%
CC(=O)OC[C@]12CC[C@@H](/C(C)=N/O)[C@@H]1[C@H]1CC[C@@H]3[C@@]4(C)CCCNC(C)(C)[C@@H]4CC[C@@]3(C)[C@]1(C)CC2,60.1%,59.6%,63.9%,83.1,68.7%,42.5,51.3%,66.5%,–,86%
O=C1C(Cl)=C(Nc2ccc(S(=O)(=O)c3ccc(NC4=C(Cl)C(=O)c5ccccc5C4=O)cc3)cc2)C(=O)c2ccccc21,0.496% (active),32.6%,57.7%,44.8,5.68% (active),15.8,49.3%,12.5%,–,14.2%
Nc1ccc(Br)cn1,102%,104%,87.3%,107,108%,98.9,100%,97.3%,–,107%
Nc1ccccc1NC(=O)c1ccc(CN2CCC/C(=C\c3ccccn3)C2=O)cc1,16.5%,13.8%,15.5%,38.1,23.9%,44,-15.6% (active),-23.6% (active),–,16.3%
CC(C)=CCC[C@](C)(O)[C@H]1CC[C@]2(C)[C@@H]1CC[C@@H]1[C@@]3(C)C/C(=C/c4cccc([N+](=O)[O-])c4)C(=O)C(C)(C)[C@@H]3CC[C@]12C,83.5%,55.4%,0.754% (active),96,85.7%,58.2,101%,78.1%,–,104%
Cn1cc(-c2csc(-c3c[nH]c4ccc(F)cc34)n2)c2cccnc21,19.2%,11.3%,36.4%,54.4,37.5%,48,25.9%,39.6%,–,57.4%
Cc1ccc(-c2ccc(Nc3ccccc3)nn2)cc1S(N)(=O)=O,65.9%,70.9%,87.1%,106,93.7%,93.8,89.3%,89%,73.7%,89.1%
CC(=O)O[C@H]1CC[C@@]2(C)C(=CC[C@@H]3[C@@H]2CC[C@]2(C)C(=O)N(O)C(=O)C[C@@H]32)C1,58.9%,89.2%,75.8%,95.5,69.3%,75.7,98.4%,100%,–,89.6%
COc1ccc(/C=C(\C#N)c2cc3ccccc3n2S(C)(=O)=O)cc1,46.4%,102%,73.1%,82.3,96.8%,80.2,87.8%,58.1%,–,82.5%
CC(=O)O[C@H]1CC[C@]2(C)[C@H]3CC=C4[C@@H]5[C@H](C)[C@@H](C)CC[C@]5(C(=O)NCCNCCNCCN)CC[C@@]4(C)[C@]3(C)CC[C@H]2C1(C)C,63.3%,42.5%,70.8%,82.6,70.1%,57.7,96.3%,91.7%,–,90.1%
CC(=O)c1c(C)[nH]c(-c2nc3ccc(N4CCN(C)CC4)cc3[nH]2)c1-c1ccc(OCC2CCOCC2)cc1,5.23% (active),8.59% (active),-9.92% (active),42.7,48.2%,40.4,-1.59% (active),20.4%,–,45.7%
